# Measurements: the supplement of paper PMC6555819
# Key:
# Test in all cases: PBM binding z-score (relative to random genomic background probes); higher = stronger binding; sequences stand for … in GC…GCGATTGACAGCGTAGAATGAAGG
# [1] = tested on: FXR:RXRa (NR concentration 270 nM, RXRa partner concentration 90 nM)
# Outline: (§1)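 On custom Agilent 4×180K arrays, double-stranded probes with 34-nt variable regions carried direct-repeat seeds, single-nucleotide variants, half-site ablations or random human genomic background. Ligand-free nuclear receptor dimers were applied for 1 h, and binding was read with antibodies against each partner (one per run). Binding z-scores come from regression-normalized fluorescence, with the random background probes as reference.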
# [2] = tested on: LXRa:RXRa (NR concentration 270 nM, RXRa partner concentration 90 nM)
# Outline: as §1
# [3] = tested on: LXRa homodimer (NR concentration 270 nM)
# Outline: as §1
# [4] = tested on: LXRb:RXRa (NR concentration 270 nM, RXRa partner concentration 90 nM)
# Outline: as §1
# [5] = tested on: LXRb homodimer (NR concentration 270 nM)
# Outline: as §1
# [6] = tested on: PPARa:RXRa (NR concentration 270 nM, RXRa partner concentration 90 nM)
# Outline: as §1
# [7] = tested on: PPARg:RXRa (NR concentration 180 nM, RXRa partner concentration 90 nM)
# Outline: as §1
# [8] = tested on: PPARg:RXRa 270nM:90nM, anti-RXR (NR concentration 270 nM, RXRa partner concentration 90 nM)
# Outline: as §1
# [9] = tested on: PPARg:RXRa 30nM:10nM, anti-RXR (NR concentration 30 nM, RXRa partner concentration 10 nM)
# Outline: as §1
# [10] = tested on: PPARg:RXRa 90nM:30nM, anti-RXR (NR concentration 90 nM, RXRa partner concentration 30 nM)
# Outline: as §1
Sequence,PBM binding z-score [1],PBM binding z-score [2],PBM binding z-score [3],PBM binding z-score [4],PBM binding z-score [5],PBM binding z-score [6],PBM binding z-score [7],PBM binding z-score [8],PBM binding z-score [9],PBM binding z-score [10]
GTACCAAGGCGAATAGGTCGTTGATGAGTAGGCG,-0.145,-0.392,-0.286,-0.382,-0.895,0.351,0.461,-0.0926,-0.512,-0.516
CGAACTAGGTCATTGACAGGACAGAGAATAGTAA,4.59,3.18,0.538,1.92,0.12,4.71,7.41,6.39,3.83,6.06
CCGACTCGGGCAGAAAGGTTACCATACCATCCGG,0.546,0.698,-0.128,0.841,-0.536,1.97,1.41,2.44,0.663,1.76
TCTTATAGGTAAAGGTGAAAGTCGAACGATATGA,1.15,1.59,0.00548,1.58,0.488,3.27,3.38,4.4,4.42,4.81
TCTAGTTGGTCAGGGAGGTCACACACGACGGGTA,3.15,3.3,2.44,3.24,1.66,3.72,2.28,3.13,3.27,3.23
CCGACTGCGGCAAGGTTACCATAACGCACAGCCA,0.311,0.827,0.0346,0.9,-0.64,1.02,0.614,-0.189,-0.715,-0.26
CCTAGCAAGCCAGGGTCACTCAAGCATTTCGCTT,2.31,1.92,-0.142,2.16,-1.12,3.13,0.169,1.09,-0.503,0.224
GCTAGCAGGCCATTTGGGTGACTCAATGACGGGC,-0.535,-0.729,-0.901,-1.05,-1.19,0.031,0.218,-0.431,-0.682,-0.48
ATCGAAAGGTCGAGGTGAGTATGGAGAAAGGGAA,3.95,3.28,-0.073,2.56,0.624,4.45,3.02,3.6,1.01,2.39
GTACCGAGGTGAATAGGTCGTTGATGAGTAGGCG,1.03,0.978,-0.306,0.874,-0.778,2.68,1.86,2.13,0.147,0.886
AATACAGGGTAATCGTAGGCCAGAGTACGCACAG,0.175,1.34,-0.0914,0.309,-0.0115,0.447,1.25,0.792,0.499,0.377
TCATATAGGTAATACAGGTGAAAGTAGGCATCTA,0.885,1.45,0.55,1.22,0.295,2.15,2.26,2.62,3.8,3.24
TAACCAAGGTGAGCTGAGGTCGTTGATCCAACTC,2.66,1.63,-0.195,0.348,-0.934,1.81,0.206,0.531,-0.0525,0.137
GATACAGGGTCAGCTAAAGGCCAGAGTATGGAAA,4.35,2.74,-0.339,2.43,-0.758,4.67,4.07,3.58,0.882,2.24
TCTCGGAGGACACGAATGGTCAGAGCTCGACATC,0.104,0.0169,-0.468,-0.483,-0.915,-0.144,0.236,0.78,2.1,1.28
ACTATTAGTTGACTCAGGGCAACCGATACGACGC,0.117,0.225,0.326,0.195,0.862,0.023,0.893,0.163,0.201,0.123
ATCTCAAGGTAACCAAGTTCAGTGAATGCCGAAC,0.76,1.12,0.681,0.656,0.916,0.956,0.372,0.412,0.204,0.378
TTCCCAAGGTGAAGGTCGTTGATCCCTCTGTAGA,2.26,2.23,-0.0326,1.74,-0.362,2.26,0.674,1.81,0.663,1.37
AGTCAAAGTTCGGGACGAGGTAACGTAAAGCACG,0.65,0.402,-0.198,0.242,-0.3,1.08,1.85,2.33,0.491,1.33

Sequence,PBM binding z-score [1],PBM binding z-score [2],PBM binding z-score [3],PBM binding z-score [4],PBM binding z-score [5],PBM binding z-score [6],PBM binding z-score [7],PBM binding z-score [8],PBM binding z-score [9],PBM binding z-score [10]
TCTGCTAGGTCAGTTGTTCAGCTAACGAGCTGCC,0.697,0.0799,-0.424,0.213,0.398,1,-0.335,1.24,1.28,1.21
TCTGCTCGGTCAGTTGGTCAGCTAACGAGCTGCC,-0.211,-0.247,-0.549,-0.506,0.134,-0.00259,-1.22,0.38,0.881,0.52
CGTACTGGGCCAAAAAGGTCATTGATGCCGATAA,3.72,4.43,2.93,4.25,0.293,4.69,3.65,4.22,1.71,3.72
CGTCCAACGTCAAAGGTCAGTGAAGAGATGACGG,2.97,3.2,0.576,2.94,0.0829,4.04,3.28,4.92,2.64,4.72
CGTCCAAGGTCAATGATAGGTCAGTGAAAGCATT,6.83,6,2.8,4.83,0.895,5.41,3.87,4.8,1.74,3.35
GCTAGTTGGTCAGTAAAAGGTCGCACACCGGTCG,0.649,1.35,0.422,1.28,-0.0717,2.31,0.999,2.68,0.448,2.08
TGAATGAGGATATAAGATCAGGGAACGTTGCAAA,0.013,-0.248,-0.305,-0.404,-0.253,-0.127,0.623,0.286,0.757,0.775
ATCTCTAGGTAGGACTCAGTTCAGTGAAGAACGC,0.414,0.636,0.659,0.518,1.09,0.278,0.171,0.732,0.37,0.644
TTTCAAAGTTCAAAGGTAACGTAAGTATCCACAC,7.1,6.88,6.41,4.86,2.71,5.69,6,6.43,3.39,5.49
AGTCAGAGTTCACTAGGTAACGTAAGATTCAGCT,4.41,4.52,2.25,2.64,0.624,4.54,5.57,5.35,2.12,4.4
CCTTGCAGGCCAATCTGGGTCACTCAAGGCTTGA,0.555,1.37,-0.554,1.1,-0.539,3.31,2.29,2.35,-0.0639,1.2
GCGACTGGGGCATCAGCAGGTTACCATAACTTAA,0.0865,0.156,0.0275,0.704,-0.886,1.33,1.21,1.03,0.757,0.397
TCATATAGGTAAAAGGTGAACGTCGGTGTGGTAA,2.13,2,0.308,1.96,0.0983,5.54,9.49,8.84,8.77,9.46
GCTGCTGGGTCAACTGATGGTCAGCTAAAGCTCG,3.55,2.07,-0.346,1.83,-0.326,3.89,2.34,2.93,0.519,1.99
TCTAGCAGGCCAGAGGGTCGCTCAAGAGGTACGG,-2.83,-0.514,-0.98,-0.425,-1.97,0.269,0.213,1.29,1.69,1.37
AGAATGAGGTTATTAACATCAGGGAATTGCGGTC,1.93,1.61,0.0364,1.24,0.0777,2.63,1.32,1.34,0.42,0.938
TCTTGTAGATCAGGCAGGTTAAGAAAGCCTGAGT,0.09,0.00615,-0.308,0.209,-0.455,0.43,-0.505,0.864,2.52,1.62
ATCTCTTGGTAAAGTTCAGTGAAAGATCGATAGA,1.08,2.09,1.65,1.6,1.5,1.69,1.54,3.02,1.39,2.65
TCTTGAAGATCAAGCAGGTTAAGAAAGCCTGAGT,0.132,0.199,-0.36,0.402,-0.998,0.437,-0.324,1.11,2.96,1.74
